The values that follow come from PubChem BioAssay AID623994 (NMMLSC, 2012).

The target in this experiment is Multidrug resistance protein CDR2 (Candida albicans (strain SC5314 / ATCC MYA-2876)) (UniProt P78595). Briefly: blockers of Nile Red efflux by Candida CDR2 – S. cerevisiae AD1-8u, singleplex, Cherry Pick2 set, dose response (AID 623994).

Structures are written as SMILES. Entries with a potency or affinity are not part of this list. Active and inactive are the calls of the source.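 How the source made its calls: active means compounds whose fitted concentration for half the maximal dye retention is below 100 µM; inactive means the rest.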

Sequence of Multidrug resistance protein CDR2 (Candida albicans (strain SC5314 / ATCC MYA-2876)) (P78595 whole entry, looked up): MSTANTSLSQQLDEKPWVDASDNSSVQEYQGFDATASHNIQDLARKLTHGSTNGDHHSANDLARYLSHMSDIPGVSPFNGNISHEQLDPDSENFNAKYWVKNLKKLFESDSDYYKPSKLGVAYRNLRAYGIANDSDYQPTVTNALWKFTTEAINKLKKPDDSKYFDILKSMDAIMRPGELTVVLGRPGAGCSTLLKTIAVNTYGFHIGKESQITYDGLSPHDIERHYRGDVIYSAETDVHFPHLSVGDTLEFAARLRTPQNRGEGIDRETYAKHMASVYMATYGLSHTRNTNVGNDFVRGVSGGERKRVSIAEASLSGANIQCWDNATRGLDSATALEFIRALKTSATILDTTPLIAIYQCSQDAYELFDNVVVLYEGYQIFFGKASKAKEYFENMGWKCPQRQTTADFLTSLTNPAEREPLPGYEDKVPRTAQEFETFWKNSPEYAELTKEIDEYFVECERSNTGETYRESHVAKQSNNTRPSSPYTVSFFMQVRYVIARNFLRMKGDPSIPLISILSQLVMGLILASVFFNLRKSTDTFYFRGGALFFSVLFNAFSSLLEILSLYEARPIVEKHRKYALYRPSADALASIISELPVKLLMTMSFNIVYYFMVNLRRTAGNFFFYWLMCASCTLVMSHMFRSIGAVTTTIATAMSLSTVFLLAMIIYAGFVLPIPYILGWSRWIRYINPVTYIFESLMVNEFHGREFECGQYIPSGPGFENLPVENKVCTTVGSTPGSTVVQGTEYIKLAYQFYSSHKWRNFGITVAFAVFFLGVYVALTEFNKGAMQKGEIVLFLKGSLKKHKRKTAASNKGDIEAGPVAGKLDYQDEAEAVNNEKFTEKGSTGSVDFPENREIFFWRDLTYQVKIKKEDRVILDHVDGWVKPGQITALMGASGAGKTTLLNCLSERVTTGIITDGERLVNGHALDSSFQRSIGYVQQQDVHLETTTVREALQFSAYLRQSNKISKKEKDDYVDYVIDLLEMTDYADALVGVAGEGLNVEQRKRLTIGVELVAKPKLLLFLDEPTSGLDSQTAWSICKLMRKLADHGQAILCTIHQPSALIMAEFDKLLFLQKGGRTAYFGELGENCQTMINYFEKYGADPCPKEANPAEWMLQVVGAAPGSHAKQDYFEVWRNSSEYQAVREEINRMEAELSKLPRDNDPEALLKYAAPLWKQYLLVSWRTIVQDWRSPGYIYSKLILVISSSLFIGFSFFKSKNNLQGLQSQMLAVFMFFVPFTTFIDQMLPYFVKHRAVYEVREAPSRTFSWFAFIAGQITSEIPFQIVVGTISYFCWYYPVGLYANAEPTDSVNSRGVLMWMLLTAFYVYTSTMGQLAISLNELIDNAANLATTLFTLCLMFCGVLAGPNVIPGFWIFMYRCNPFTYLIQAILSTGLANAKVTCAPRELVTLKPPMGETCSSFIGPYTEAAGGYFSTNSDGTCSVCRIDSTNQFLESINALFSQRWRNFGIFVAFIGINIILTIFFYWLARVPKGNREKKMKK

Consider `O=C(CSc1nnc(Cc2cccs2)n1Cc1ccco1)Nc1ccc(Br)cc1`, for which the compound was classed as inactive.

As for `COc1ccc(C2CC(c3ccccc3C(F)(F)F)=NN2c2ccc(S(N)(=O)=O)cc2)cc1` (stereo not drawn), the compound was called inactive.

Regarding `NS(=O)(=O)c1ccc(N2N=C(c3ccccc3)CC2c2ccccc2)cc1` (stereo not drawn), the call was inactive.

Take `C[C@H](CO)N1C[C@H](C)[C@@H](CN(C)S(=O)(=O)c2ccccc2)Oc2c(NC(=O)Nc3ccccc3)cccc2C1=O`: the result was inactive.

On to `O=C(NC1CCCc2c1cnn2-c1ccccc1F)c1ccccn1` (stereo not drawn), for which the call was inactive.

As for `Cc1cccc(C2CC(c3ccccc3)=NN2c2ccc(S(N)(=O)=O)cc2)c1` (stereo not drawn), the call was inactive.

Regarding `COc1ccc(CN2C(=O)C(C)Nc3ncnc(N4CCN(c5ccccc5)CC4)c32)cc1` (stereo not drawn), the result was inactive.

As for `Nc1ccc(C(=O)OCCc2ccccc2)cc1`, the call was inactive.

As for `COc1ccc([C@H]2CC(=O)C=C(c3ccnc4ccc(Cl)cc34)C2)cc1`, the compound was classed as inactive.

Turning to `O=C(C1CCC(CNc2nc(=S)[nH]c3ccccc23)CC1)N1CCN(c2ccc(F)cc2)CC1` (stereo not drawn), the outcome was inactive.

On to `CN1Cc2cc(C(=O)c3ccccc3O)cnc2NC1=O`, for which the compound was called inactive.

`Cc1cc(C)c2sc(N(CCCN(C)C)C(=O)c3ccc(Br)s3)nc2c1`: the result was inactive.

As to `COc1cc(OC)c2ccc(=O)oc2c1C(CCN1CCCC1)c1ccc(N(C)C)cc1` (stereo not drawn), the compound was called inactive.
